Assay outcomes deposited in PubChem BioAssay by several laboratories.
LMP1 NFkB inh: inhibitors of Epstein-Barr LMP1-induced NF-kappaB reporter; LMP1-induced NF-kappaB luciferase reporter cells, luminescence; inhibition, % at 12.5 µM; actives 0.69% (n = 350,000); AID 504558; in the data active = inhibition above about 41%;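 also: 0% = neutral control wells and 100% = reference inhibitor control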
Peg3 prom inh: inhibitors of Peg3 promoter | actives 1.7% (n = 360,000) | HeLa PEG-Prom luciferase reporter, luminescence, overnight | inhibition, % at 20 µM | AID 588405;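 active = inhibition of at least 50% at 20 µM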
TWEAK Fn14 block: blocks TWEAK-Fn14 interaction in a reporter cell assay. TWEAK-stimulated Fn14 reporter cells, luciferase luminescence, 8 h. inhibition, % at 10 µM. actives 2% (n = 360,000). AID 1159606; in the data active = inhibition above about 50%
TROY NFkB inh: blocks TROY-dependent signaling in reporter cells; Q293 LMP1-TROYcd NF-kB luciferase reporter, 4 h; inhibition, % at 10 µM; actives 0.98% (n = 360,000); AID 1347056;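 active = compounds whose plate-normalised and pattern-corrected inhibition of the luciferase reporter signal at the single screening dose is 50% or more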
Shn3 inh set2: inhibitors of Schnurri-3 3'UTR reporter in osteoblasts; Clone20 osteoblast Shn3 3'UTR firefly luciferase, 24 h; inhibition, % at 12.5 µM; actives 0.52% (n = 360,000);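 active = mean inhibition of at least 75% with every replicate also reaching 75%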;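 also: 0% = median of neutral control wells and 100% = pilot-screen positive control compound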
TRPM1 prom inh: reduces MITF-dependent TRPM1 promoter luciferase signal | SK-MEL-5 TRPM1 promoter luciferase, 24 h | inhibition, % at 12.5 µM | actives 0.83% (n = 330,000);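 active = mean inhibition across replicates of 60% or more, whatever share of single replicates reaches that level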
Numbers without * were called inactive; . = no result given; ! = not active in a repeat. Hits are enriched below; roughly 4.1% of the tested compounds scored in any of these assays.

SMILES	LMP1 NFkB inh	Peg3 prom inh	TWEAK Fn14 block	TROY NFkB inh	Shn3 inh set2	TRPM1 prom inh
Cc1ccc(S(=O)(=O)N2CCN(CCc3ccccc3)CC2)c(C)c1	12	-5	3	-2	5	9
CC1=C(C(=O)OCCNC(=O)c2cccnc2)C(c2cccc([N+](=O)[O-])c2)C(C(=O)OCCN(C)C)=C(C)N1 (stereo unspecified)	5	-10	6	20	1	-4
N#C/C(=C/c1ccc(Sc2nc3ccccc3[nH]2)o1)c1ccccc1F	10	-45	21	43	68	5
CC(OC(=O)c1cc(Br)ccc1O)C(=O)Nc1ccc(S(=O)(=O)N2CCCC2)cc1 (stereo unspecified)	1	28	60*	60*	-10	15
O=C(Nc1cc(Cl)ccc1-n1cncn1)c1cc(S(=O)(=O)N2CCOCC2)ccc1F	2	9	-2	-12	13	4
CCN(CC)S(=O)(=O)c1ccc(N=NC2=C(O)CC(C)(C)CC2=O)cc1	0	5	-2	-5	10	6
CC(/C=N/n1cnnc1)=C\c1ccco1	4	6	6	-11	2	14
O=C(c1cccs1)c1ccc(-c2cccs2)s1	-14	-41	61*	-6	-13	1
CC(C)CN(C(=O)CN1CCN(c2ccc([N+](=O)[O-])cc2)CC1)c1c(N)n(CC(C)C)c(=O)[nH]c1=O	-11	1	4	-4	-19	10
COc1cc(C2CC(=O)Oc3cc(O)ccc32)cc(OC)c1OC (stereo unspecified)	7	5	-21	-18	-2	3
CS(=O)(=O)N(CC(=O)NCc1ccc2c(c1)OCO2)Cc1ccccc1	-9	5	-14	-4	-10	2
N#C/C(=C\Nc1ccc2c(c1)OCCO2)c1nc(-c2ccccc2)cs1	5	10	-42	7	-1	-17
COC(=O)c1c(NC(=S)Nc2ccc(CC(=O)O)cc2)sc(C)c1C	4	11	88*	-12	-5	-4
O=c1c2ccccc2c(C=Nc2ccccc2O)c(O)n1-c1nccs1	-1	-11	2	6	87*	1
Cc1ccc(C(=O)/C=C/c2ccc(F)cc2)o1	-19	-41	-3	-69	-13	-17
C[C@@H](C(=O)OCC(=O)c1ccccc1)N1C(=O)C2CCCCC2C1=O (stereo partly specified)	-2	-3	12	-6	1	-4
CS(=O)(=O)c1ccc(C(=O)OCC(=O)Nc2cccnc2Cl)cc1[N+](=O)[O-]	2	24	22	8	94*	27
O=C(Nc1ccc(N2CCN(C(=O)c3ccco3)CC2)c(Cl)c1)c1cc2ccccc2o1	27	100*	97*	72*	90*	70*
Cc1ccccc1Cn1cc(NC(=O)c2nn(C)cc2Cl)cn1	-2	-35	-8	0	-16	-22
CCCCCOc1ccc(C(=O)N(Cc2ccco2)C2CCS(=O)(=O)C2)cc1 (stereo unspecified)	2	18	-8	6	14	3
O=C(OCC(=O)N1CCN(C(=O)c2ccco2)CC1)c1ccccc1C(=O)c1ccccc1	-10	7	79*	.	-2	11
N#Cc1cc2c(nc1SCC(=O)N1CCOCC1)CCCCC2	29	-20	95*	81*	32	17
O=[N+]([O-])c1ccc(/C=N/Nc2ncccc2[N+](=O)[O-])s1	-26	-60	11	-21	-26	9
COc1ccc(CNC(=O)Nc2nc(C(N)CCc3ccccc3)cs2)cc1 (stereo unspecified)	.	88*	-12	11	0	.
O=C(O)c1ccc2cc(-c3ccccc3)[nH]c2c1	24	33	98*	40	21	14
SMILES	LMP1 NFkB inh	Peg3 prom inh	TWEAK Fn14 block	TROY NFkB inh	Shn3 inh set2	TRPM1 prom inh
Cc1cccc(Cc2cnc(N3C(=N)SC(C)C3=O)s2)c1 (stereo unspecified)	1	14	-27	67*	-7	9
O=C(O)CCC(=O)Nc1ccc(N=Nc2ccccc2)cc1	-13	-14	-18	-18	-4	-2
Cc1ccccc1Nc1cc2ccccc2c(=O)[nH]1	6	-16	31	-49	16	69*
O=C(COC(=O)C1C2CC3OC(=O)C1C3C2)Nc1ccc(F)cc1 (stereo unspecified)	-6	3	10	-5	-16	4
COc1ccc(CC(N)c2csc(NC(=O)Nc3ccccc3Cc3ccccc3)n2)cc1 (stereo unspecified)	.	104*	-16	-5	48	.
Cc1ccc2oc(-c3cccc(NC(=S)NC(=O)/C=C/c4ccco4)c3)nc2c1	-4	-84	90*	77*	-19	-5
O=C(CCCc1ccccc1)Nc1ccccc1[N+](=O)[O-]	-29	-171	-32	-40	-26	-56
O=C1C(Cl)=C(NCCN2CCOCC2)C(=O)c2ccccc21	8	-23	22	-5	11	69*
COc1cccc(NC(=O)N2CCN(c3nc(-c4cccc(OC)c4)cs3)CC2)c1	24	51*	67*	37	32	17
COCCCNC(=O)[C@H](Cc1ccccc1)NC(=O)CC[C@H]1O[C@@H](n2ccc(=O)[nH]c2=O)[C@H](O)[C@@H]1O	.	3	-4	13	5	.
C/C(=N\Nc1ncc(Cl)cc1Cl)c1ccc(N2CCOCC2)cc1	-2	-39	62*	55*	-5	-12
CCCS(=O)(=O)Nc1c(OC)ccc2c1c(C(=O)OCC)c(C)n2C	-5	6	11	-18	-16	1
CC(CC(=O)c1ccccc1)=NCCCN=C(C)CC(=O)c1ccccc1	-1	15	19	-3	-17	.
CCCCC[C@H](O)/C=C/[C@H]1CCC(=O)[C@@H]1CCCCCCC(=O)N1CCCCC1CO (stereo partly specified)	10	63*	31	37	28	13
CCN1C(=O)C(CC(=O)Nc2ccc(Br)cc2)N(CCCc2ccccc2)C1=S (stereo unspecified)	-10	58*	21	31	40	10
O=c1[nH]c(C2CCCN(S(=O)(=O)c3ccccc3)C2)nc2c1nnn2Cc1ccc2c(c1)OCCO2 (stereo unspecified)	-2	34	-13	8	-16	2
COc1ccc(C(=O)NC(CCSC)C(=O)N2CCCCCC2)cc1 (stereo unspecified)	-23	25	15	11	-8	2
FC(F)(F)c1cccc(N2CCN(c3ccc4nnc(-c5ccccc5)n4n3)CC2)c1	-2	19	-28	-9	24	-9
CC(=O)N1CCN(C(=O)c2cc(=O)c3ccccc3o2)CC1	-8	-17	9	-15	-18	-2
Cc1ccc2c(c1)sc(=NC(=O)C1CC1)n2C	-24	-220	6	-47	-56	-9
Cc1c(/C=N/NC(=O)c2ccc(O)cc2)c2ccccn2c1C(=O)c1ccc(F)cc1	-23	-2	54*	-4	-1	-10
Cc1nc(-c2ccc(NC(=O)c3ccccc3)cc2)cs1	-7	-92	68*	19	-3	-14
